Records with an inconclusive call do not appear. Entries that show only a call come without a potency. Calls of active or inactive are those of the source. Calls follow the shape of the dose curve; as a rule, active = well fitted inhibition curve with a large enough effect; inconclusive = small, poorly fitted or top-dose-only effect; inactive = flat fitted curve, though single readings scatter. Peptide text beside a SMILES is read from it.
Test system: CP217
Experiment: qHTS profiling for inhibitors of Plasmodium falciparum proliferation (AID 504749); also: nearly all actives have a fitted effect of over 60% in size
Conditions: P. falciparum in erythrocytes, SYBR Green DNA, 72 h; series mostly up to 12.8 µM
Summary of the method: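 Each compound contacts P. falciparum-infected red blood cells for 72 h at 37 C; lysis buffer (Tris, EDTA, saponin, Triton X, SYBR Green I) is added and fluorescence measured next morning; values normalized to controls.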
Potency is read from the fitted curve at half-maximal effect.

Row | Structure (SMILES) | Potency
1 | CN(C)CCCOC1C(C(O)CO)OC2OC(C)(C)O[C@@H]21 (stereo partly specified) | inactive
2 | CCC(C)C(=O)OC1CCC=C2C=CC(C)C(CCC3CC(O)CC(=O)O3)[C@@H]21 (stereo partly specified) | inactive
3 | CC(=O)OC1CCC2C3CCc4cc(O)ccc4C3CCC12C (stereo unspecified) | inactive
4 | CC[C@@]12CCCN3CCc4c(n(c5ccccc45)[C@](O)(C(=O)OC)C1)C32 (stereo partly specified) | inactive
5 | NC(C(=O)O)[C@@H]1CC(Cl)=NO1 (stereo partly specified) | 1.12 µM (active)
6 | CN1CC(=O)N=C1N | inactive
7 | OCC1OC([S-])[C@H](O)C(O)C1O.[Au+] (stereo partly specified) | inactive
8 | CC(C)C1CCC(C(=O)NC(Cc2ccccc2)C(=O)O)CC1 (stereo unspecified) | inactive
9 | CCC(CCC(C)C1CCC2C3CC=C4CC(O)CC[C@@]4(C)C3CC[C@@]12C)C(C)C (stereo partly specified) | inactive
10 | C[C@]12CCC(=O)C=C1CCC1C2C(=O)C[C@]2(C)C1CC[C@]2(O)C(=O)CO (stereo partly specified) | inactive
11 | OCC1O[C@H](OC2C(CO)O[C@@](O)(CO)C2O)C(O)C(O)C1O (stereo partly specified) | inactive
12 | CC1(C)OC2CO[C@]3(COS(N)(=O)=O)OC(C)(C)OC3C2O1 (stereo partly specified) | inactive
13 | CC1(C)OC2CC(=O)OC[C@@]23C1CC(=O)[C@]1(C)C3CC[C@@]2(C)C(c3ccoc3)OC(=O)C3O[C@@]321 (stereo partly specified) | inactive
14 | CCOC(=O)C1=CC(OC(CC)CC)C(NC(C)=O)C(N)C1 (stereo unspecified) | inactive
15 | COC1C=CO[C@@]2(C)Oc3c(C)c(O)c4c(O)c(c5c(nc6cc(C)ccn65)c4c3C2=O)NC(=O)/C(C)=C\C=CC(C)C(O)[C@@H](C)C(O)C(C)[C@@H](OC(C)=O)C1C (stereo partly specified) | 10 µM (active)
16 | COC(=O)C(Cc1ccccc1)NC(=O)C(N)CC(=O)O (stereo not drawn) (H-Asp-Phe-OMe; configuration not given here) | inactive

From PubChem BioAssay (NCATS)
